Measurements: PubChem BioAssay AID1159580 (chemical genetic matrix, 2015)
Screen size: about 5,500 compounds; about 2,000 (36%) were called active. Another 18% or so got no clear call; they are omitted. Cut-off read from the data, not from the text of the source: active = normalized growth mostly below about 0.91 (no sharp cut-off); inconclusive = no clear call, values can overlap the other calls; inactive = mostly above about 0.92. Some of the results follow.

Test: chemical genetic growth profiling, strain panel (AID 1159580);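 note: tested at 20 µM; growth read once vehicle control cultures reached saturation at 30 °C; 1 = growth at the plate median or of vehicle wells; lower values mean less growth of the strain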
Conditions: growth OD

Measured: normalized growth

C[C@@H]1CC(Cl)CC[C@H]1C(=O)OC(C)(C)C (some centres not stated)
inactive: S. cerevisiae deletion strains, locus YJR075W, strain HOC1, active compounds read low 0.964 | S. cerevisiae deletion strains, locus YKL009W, strain mrt4, active compounds read low 1 | S. cerevisiae deletion strains, locus YKL068W, active compounds read low 0.98 | S. cerevisiae deletion strains, locus YKL085W, strain MDH1 (second series), active compounds read low 0.977 | S. cerevisiae deletion strains, locus YKL085W, strain MDH1, active compounds read low 0.977 | S. cerevisiae deletion strains, locus YKL160W, strain elf1, active compounds read low 1.02 | S. cerevisiae deletion strains, locus YKL190W, strain CNB1, active compounds read low 0.981 | S. cerevisiae deletion strains, locus YKR001C, strain vps1, active compounds read low 1.01 | S. cerevisiae deletion strains, locus YKR026C, strain gcn3, active compounds read low 0.985 | S. cerevisiae deletion strains, locus YKR091W, strain srl3, active compounds read low 0.982 | S. cerevisiae deletion strains, locus YLL001W, strain dnm1, active compounds read low 0.979 | S. cerevisiae deletion strains, locus YLL026W, active compounds read low 0.983 | S. cerevisiae deletion strains, locus YLL041C, strain sdh2, active compounds read low 0.982 | S. cerevisiae deletion strains, locus YLR027C, strain aat2, active compounds read low 0.982 | S. cerevisiae deletion strains, locus YLR039C, strain RIC1, active compounds read low 1 | S. cerevisiae deletion strains, locus YLR058C, strain SHM2, active compounds read low 0.991 | S. cerevisiae deletion strains, locus YLR102C, strain apc9, active compounds read low 0.991 | S. cerevisiae deletion strains, locus YLR113W, strain HOG1, active compounds read low 0.999 | S. cerevisiae deletion strains, locus YLR221C, strain rsa3, active compounds read low 1.01 | S. cerevisiae deletion strains, locus YLR258W, strain gsy2, active compounds read low 0.97 | S. cerevisiae deletion strains, locus YLR262C, strain YPT6 (second series), active compounds read low 0.965 | S. cerevisiae deletion strains, locus YLR262C, strain YPT6, active compounds read low 0.957 | S. cerevisiae deletion strains, locus YLR268W, strain sec22, active compounds read low 0.976 | S. cerevisiae deletion strains, locus YLR320W, strain mms22, active compounds read low 0.954 | S. cerevisiae deletion strains, locus YLR330W, strain CHS5, active compounds read low 0.99 | S. cerevisiae deletion strains, locus YLR342W, strain FKS1 (second series), active compounds read low 1.05 | S. cerevisiae deletion strains, locus YLR342W, strain FKS1, active compounds read low 0.98 | S. cerevisiae deletion strains, locus YLR357W, strain rsc2, active compounds read low 0.985 | S. cerevisiae deletion strains, locus YLR370C, strain arc18, active compounds read low 0.991 | S. cerevisiae deletion strains, locus YLR371W, strain rom2, active compounds read low 1 | S. cerevisiae deletion strains, locus YLR384C, strain iki3, active compounds read low 0.982 | S. cerevisiae deletion strains, locus YLR418C, strain cdc73, active compounds read low 0.972 | S. cerevisiae deletion strains, locus YML016C, strain PPZ1, active compounds read low 0.992 | S. cerevisiae deletion strains, locus YML032C, strain rad52, active compounds read low 0.967 | S. cerevisiae deletion strains, locus YML120C, strain ndi1, active compounds read low 1 | S. cerevisiae deletion strains, locus YML124C, strain tub3, active compounds read low 0.983 | S. cerevisiae deletion strains, locus YMR058W, strain fet3, active compounds read low 0.976 | S. cerevisiae deletion strains, locus YMR078C, strain ctf18, active compounds read low 0.985 | S. cerevisiae deletion strains, locus YMR125W, strain sto1, active compounds read low 0.962 | S. cerevisiae deletion strains, locus YMR129W, active compounds read low 0.961 | S. cerevisiae deletion strains, locus YMR205C, strain PFK2, active compounds read low 0.928 | S. cerevisiae deletion strains, locus YMR223W, strain ubp8, active compounds read low 1.04 | S. cerevisiae deletion strains, locus YMR231W, strain pep5, active compounds read low 0.995 | S. cerevisiae deletion strains, locus YMR263W, strain SAP30, active compounds read low 0.976 | S. cerevisiae deletion strains, locus YMR307W, strain GAS1, active compounds read low 1 | S. cerevisiae deletion strains, locus YNL067W, strain RPL9B, active compounds read low 0.959 | S. cerevisiae deletion strains, locus YNL071W, strain lat1, active compounds read low 0.985 | S. cerevisiae deletion strains, locus YNL128W, strain TEP1, active compounds read low 0.971 | S. cerevisiae deletion strains, locus YNL153C, strain GIM3, active compounds read low 0.986 | S. cerevisiae deletion strains, locus YNL183C, strain NPR1, active compounds read low 0.948 | S. cerevisiae deletion strains, locus YNL209W, strain ssb2, active compounds read low 0.989 | S. cerevisiae deletion strains, locus YNL233W, strain BNI4, active compounds read low 0.997 | S. cerevisiae deletion strains, locus YNL248C, strain rpa49, active compounds read low 1.01 | S. cerevisiae deletion strains, locus YNL250W, strain rad50, active compounds read low 0.987 | S. cerevisiae deletion strains, locus YNL271C, strain bni1, active compounds read low 0.976 | S. cerevisiae deletion strains, locus YNL298W, strain CLA4, active compounds read low 0.979 | S. cerevisiae deletion strains, locus YNL307C, strain MCK1, active compounds read low 0.995 | S. cerevisiae deletion strains, locus YNL322C, strain KRE1 (second series), active compounds read low 0.996 | S. cerevisiae deletion strains, locus YNL322C, strain KRE1, active compounds read low 0.956 | S. cerevisiae deletion strains, locus YNR049C, strain mso1, active compounds read low 0.971 | S. cerevisiae deletion strains, locus YNR052C, strain pop2, active compounds read low 0.989 | S. cerevisiae deletion strains, locus YOL006C, strain TOP1, active compounds read low 0.991 | S. cerevisiae deletion strains, locus YOL012C, strain htz1 0.765 | S. cerevisiae deletion strains, locus YOL147C, strain pex11, active compounds read low 0.992 | S. cerevisiae deletion strains, locus YOR001W, strain rrp6, active compounds read low 1 | S. cerevisiae deletion strains, locus YOR061W, strain CKA2, active compounds read low 0.993 | S. cerevisiae deletion strains, locus YOR069W, strain VPS5, active compounds read low 0.989 | S. cerevisiae deletion strains, locus YOR070C, strain gyp1, active compounds read low 0.991 | S. cerevisiae deletion strains, locus YOR080W, strain dia2, active compounds read low 0.98 | S. cerevisiae deletion strains, locus YOR083W, strain WHI5, active compounds read low 1.04 | S. cerevisiae deletion strains, locus YOR106W, strain vam3, active compounds read low 1 | S. cerevisiae deletion strains, locus YOR136W, strain idh2, active compounds read low 0.996 | S. cerevisiae deletion strains, locus YOR144C, strain elg1, active compounds read low 0.991 | S. cerevisiae deletion strains, locus YOR184W, strain ser1, active compounds read low 0.935 | S. cerevisiae deletion strains, locus YOR231W, strain MKK1, active compounds read low 1.01 | S. cerevisiae deletion strains, locus YOR265W, strain rbl2, active compounds read low 0.986 | S. cerevisiae deletion strains, locus YOR270C, strain vph1, active compounds read low 0.928 | S. cerevisiae deletion strains, locus YOR290C, strain snf2, active compounds read low 0.92 | S. cerevisiae deletion strains, locus YOR316C, strain cot1, active compounds read low 0.969 | S. cerevisiae deletion strains, locus YPL051W, strain arl3, active compounds read low 1 | S. cerevisiae deletion strains, locus YPL055C, strain LGE1, active compounds read low 0.864 | S. cerevisiae deletion strains, locus YPL078C, strain atp4, active compounds read low 1 | S. cerevisiae deletion strains, locus YPL106C, strain sse1, active compounds read low 0.962 | S. cerevisiae deletion strains, locus YPL240C, strain hsp82, active compounds read low 0.982 | S. cerevisiae deletion strains, locus YPL241C, strain CIN2, active compounds read low 0.997 | S. cerevisiae deletion strains, locus YPL256C, strain CLN2, active compounds read low 1.01 | S. cerevisiae deletion strains, locus YPR119W, strain clb2, active compounds read low 0.977 | S. cerevisiae deletion strains, locus YPR141C, strain kar3, active compounds read low 0.979 | S. cerevisiae deletion strains, locus YPR163C, strain tif3, active compounds read low 0.992 | S. cerevisiae deletion strains, locus YPR167C, strain met16, active compounds read low 0.977 | S. cerevisiae deletion strains, strain wtn01, active compounds read low 0.977 | S. cerevisiae strains, strain wild type, active compounds read low 0.984
